Data taken from the supplement of paper PMC3334620.
In all, about 33,000 sequences were measured (“E-score (-0.5 to 0.5)”: median about -0.011, highest 2% from about 0.28 on). The entries come from a sample that favours the highest values as a whole.

Biological target: T1, Gcr1 (UniProt P07261)
T1 sequence: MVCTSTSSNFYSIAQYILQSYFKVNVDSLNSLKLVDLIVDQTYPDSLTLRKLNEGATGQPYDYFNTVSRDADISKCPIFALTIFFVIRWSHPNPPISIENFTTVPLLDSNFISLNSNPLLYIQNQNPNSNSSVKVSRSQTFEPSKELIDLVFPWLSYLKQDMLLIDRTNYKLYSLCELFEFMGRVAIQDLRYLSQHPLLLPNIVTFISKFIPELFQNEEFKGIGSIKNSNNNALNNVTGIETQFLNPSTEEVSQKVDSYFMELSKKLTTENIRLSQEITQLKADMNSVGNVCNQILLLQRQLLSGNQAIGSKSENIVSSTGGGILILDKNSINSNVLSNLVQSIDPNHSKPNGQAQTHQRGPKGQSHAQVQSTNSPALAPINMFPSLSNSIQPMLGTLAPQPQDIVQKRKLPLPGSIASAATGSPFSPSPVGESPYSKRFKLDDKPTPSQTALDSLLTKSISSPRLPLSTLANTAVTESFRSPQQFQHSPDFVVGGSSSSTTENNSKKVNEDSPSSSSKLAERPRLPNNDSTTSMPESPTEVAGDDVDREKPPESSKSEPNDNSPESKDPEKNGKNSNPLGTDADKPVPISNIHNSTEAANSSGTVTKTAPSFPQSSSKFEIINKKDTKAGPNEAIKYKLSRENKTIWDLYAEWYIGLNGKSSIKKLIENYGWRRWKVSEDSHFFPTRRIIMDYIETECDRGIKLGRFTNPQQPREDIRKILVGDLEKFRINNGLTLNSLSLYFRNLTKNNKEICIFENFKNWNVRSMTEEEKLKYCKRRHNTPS
Experiment: PBM E-score (8-mer binding enrichment) (E-score (-0.5 to 0.5)); higher = stronger / more preferred TF binding
Conditions: protein concentration: 100 nM; construct: GST-full length
Method: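 Universal 'all 10-mer' protein binding microarrays (Agilent AMADID 015681) probed with GST-tagged S. cerevisiae TFs (full-length or DBD) made by in vitro transcription/translation (PURExpress), about 100-200 nM. Bound TF was detected with fluorescent anti-GST. Each ungapped 8-mer (which stands for itself and its reverse complement) is scored by the PBM enrichment score (E-score), a modified Wilcoxon-Mann-Whitney statistic from -0.5 to +0.5, computed with the Universal PBM Analysis Suite. Scale: above 0.35 generally sequence-specific binding.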

Row | Sequence | PBM E-score
1 | TAAGCCGA | -0.177
2 | GAATTCCC | 0.116
3 | CGGATTCA | -0.0182
4 | GAGAATCC | 0.236
5 | CCACTTGA | 0.138
6 | CGGAAGAA | -0.0973
7 | CGGAGTCC | 0.281
8 | ACCGCGGC | 0.143
9 | ACCGAACG | 0.0306
10 | CGAAGTTA | 0.0921
11 | CATAGGAA | 0.134
12 | CGGCATCA | 0.223
13 | TAATAGGA | 0.278
14 | TGGATCAA | -0.0326
15 | AGAAGAAT | 0.119
16 | AGCATCAC | 0.00094
17 | CGATGCTA | 0.266
18 | ACGGAAGC | 0.344
19 | CATTGGAA | 0.106
20 | AGGGGAAT | 0.341
21 | CAGGACGA | -0.145
22 | AATTTACG | 0.0625
23 | CAGAAGCC | 0.306
24 | CAGCTTCC | 0.457
25 | ATTCCTGA | 0.299

Row | Sequence | PBM E-score
26 | CGTCCAAA | 0.33
27 | TCCGACAA | -0.0648
28 | AGATGAGC | -0.102
29 | ACCGGACG | 0.32
30 | TCTGCCCA | -0.249
31 | AGTAGCAT | -0.0355
32 | CAAGAGCG | 0.0229
33 | TCGCCTAA | 0.0844
34 | CGAAATAG | 0.131
35 | CCCTCAGC | -0.0815
36 | ACGACGGG | 0.00739
37 | ACACGAAA | -0.131
38 | CTGGGCAC | 0.239
39 | GGTGTGAA | -0.0292
40 | ACACCCAC | 0.0847
41 | AATGCCCG | -0.207
42 | CCTTCCAC | 0.208
43 | CAGCATCA | -0.00923
44 | GGGCGCCC | 0.459
45 | CGGTTCCA | 0.189
46 | ATCCCTTA | -0.00764
47 | AAGCGCCT | 0.0782
48 | GGCTTCCC | 0.433
49 | ACGCGTCA | -0.171
50 | GCTGATCC | -0.0746

Row | Sequence | PBM E-score
51 | CCATATCG | 0.05
52 | CCGCCCAC | 0.0451
53 | GATTGGAA | 0.258
54 | GCCGGCTA | -0.145
55 | CCTATTTA | 0.247
56 | ACGATCCT | -0.0105
57 | CACAAGGC | -0.161
58 | ATGGCGTC | 0.319
59 | CCGGAAGC | 0.439
60 | TAAGATCA | 0.157
61 | GGGGCACC | 0.351
62 | AACCCTGT | -0.0296
63 | CCGTCCTA | -0.158
64 | CTTGGTGC | 0.116
65 | AGTCCCGG | 0.108
66 | CCGGAACG | -0.0389
67 | CAAGCGGA | -0.137
68 | ATTAAAAG | 0.239
69 | GGAACCTA | 0.401
70 | ATTTTTTG | 0.228
71 | ACCCGCCC | -0.135
72 | GAAGCGGA | 0.328
73 | GGGATCAC | -0.137
74 | AATTCCAC | 0.191
75 | CGTAGTGA | -0.043

Row | Sequence | PBM E-score
76 | CCGGAAGG | 0.0607
77 | AAAGTAAT | 0.154
78 | GGCACCAC | 0.249
79 | ATAGTAAG | -0.0276
80 | AATTGTCT | -0.147
81 | ACGAAGCC | 0.428
82 | CGGGCGTA | -0.097
83 | ACCAACCA | 0.0293
84 | ACATCCTA | 0.166
85 | ACACGAAG | 0.238
86 | CTGTTGAA | 0.0369
87 | CCGGAACC | 0.325
88 | ATGGCTTC | 0.3
89 | CGAACCTA | -0.117
90 | AATCTGGC | 0.0826
91 | GACTGGCC | -0.151
92 | GCACTAAA | 0.0118
93 | GGAAGCGA | 0.175
94 | CGGGATCA | 0.245
95 | GCCTCTAA | 0.265
96 | AAAAGCTA | -0.0743
97 | AAGAATAA | 0.0669
98 | CGTGGTAG | -0.133
99 | GACGCCGC | 0.37
100 | ACTGATCA | -0.148

Row | Sequence | PBM E-score
101 | AAGTTTGG | 0.179
102 | AGGACGCA | 0.0414
103 | AAGCAGGT | 0.161
104 | GTGCTACA | -0.119
105 | ACCTGAGA | -0.038
106 | GGCAACCC | 0.176
107 | CCTGTAGA | 0.283
108 | ACGCCGGA | 0.0899
109 | CCATCCCC | 0.0989
110 | ACCTTCCC | -0.00014
111 | ATAGGCTG | -0.0658
112 | CATCCTGA | 0.292
113 | CTTAGATA | 0.0548
114 | AAGCAACC | 0.0616
115 | AGGAGTCC | 0.303
116 | AGCCCCGA | -0.108
117 | CCTCTATA | 0.266
118 | ACTGCACA | -0.211
119 | AACGCGGT | -0.107
120 | TCTTCCAA | -0.0111
121 | ACGCTTGA | 0.0746
122 | AATTAGGG | -0.012
123 | GTTCATAA | 0.0771
124 | GTGTTCCA | 0.112
125 | AAGGCGAA | -0.0278

Row | Sequence | PBM E-score
126 | AGGGCGCG | 0.194
127 | GTCAGGAC | 0.00402
128 | CTAGTGGA | 0.298
129 | GACATCCC | 0.0126
130 | CGGATGCC | 0.404
131 | CGACGTCC | 0.0613
132 | CGGCACCC | 0.381
133 | AAAGCTAA | -0.0138
134 | ATATGCTA | 0.115
135 | GGTAAAAC | -0.056
136 | ACGAAACG | -0.14
137 | AAATCAAA | 0.0655
138 | ACGGTTCC | 0.0629
139 | TGGCACAA | -0.0481
140 | AGCACCCG | 0.282
141 | CGCATCTC | 0.0271
142 | ATTACTGG | 0.362
143 | CGGTAGCC | 0.296
144 | ACCGTTAA | -0.119
145 | AACTCGGA | 0.0328
146 | CTCTGTTC | -0.0161
147 | ACGCGCAT | -0.0657
148 | CGCTGCCA | 0.185
149 | CGCGGGGA | 0.0382
150 | GGTTGACA | 0.0705

Row | Sequence | PBM E-score
151 | GAGTCCCC | -0.0421
152 | CCTAAATA | 0.129
153 | AACCTAAG | -0.0759
154 | CATTTGGC | -0.0265
155 | ACGAATCT | 0.122
156 | GGCACTCA | -0.189
157 | ACCGGAAG | 0.303
158 | CGAGGGGC | 0.0171
159 | ATGTGCCG | -0.205
160 | AGAATCCC | 0.321
161 | CGGTGCCC | 0.231
162 | AATTCCCC | 0.0615
163 | GATGAGAA | -0.138
164 | ACGCATCT | 0.151
165 | TATCCCCA | 0.052
166 | AAGGAACC | 0.285
167 | ACTTTAAA | 0.0642
168 | AGCACCCA | 0.351
169 | GCGCTAAA | 0.232
170 | GCTCGAGA | -0.166
171 | CTAATTTC | 0.189
172 | CCGTTGAC | -0.121
